# In ChEMBL document CHEMBL1961873, “Compounds: GSK PKIS; Assays: Nanosyn kinase panel” (2012):
# How the values were obtained:
# [1] = tested on: Tyrosine-protein kinase ABL1 (Homo sapiens), P00519 [T315I]; details: at 1 µM
# [2] = tested on: Tyrosine-protein kinase ABL1 (Homo sapiens), P00519 [Y253F]; details: at 0.1 µM
# [3] = tested on: Tyrosine-protein kinase ABL1 (Homo sapiens), P00519 [Y253F]; details: at 1 µM
# [4] = target: Tyrosine-protein kinase ABL1 (Homo sapiens) (UniProt P00519); details: at 0.1 µM
# [5] = target: Tyrosine-protein kinase ABL1 (Homo sapiens) (UniProt P00519); details: at 1 µM
# [6] = target: ALK tyrosine kinase receptor (Homo sapiens) (UniProt Q9UM73); details: at 0.1 µM
# [7] = target: ALK tyrosine kinase receptor (Homo sapiens) (UniProt Q9UM73); details: at 1 µM
# [8] = target: Tyrosine-protein kinase ABL2 (Homo sapiens) (UniProt P42684); details: at 0.1 µM
# [9] = target: Tyrosine-protein kinase ABL2 (Homo sapiens) (UniProt P42684); details: at 1 µM
# [10] = target: Tyrosine-protein kinase receptor UFO (Homo sapiens) (UniProt P30530); details: at 0.1 µM
# [11] = target: Tyrosine-protein kinase receptor UFO (Homo sapiens) (UniProt P30530); details: at 1 µM
# [12] = target: Tyrosine-protein kinase Blk (Homo sapiens) (UniProt P51451); details: at 0.1 µM
# [13] = target: Tyrosine-protein kinase Blk (Homo sapiens) (UniProt P51451); details: at 1 µM
# [14] = target: T1, Cytoplasmic tyrosine-protein kinase BMX (Homo sapiens) (UniProt P51813); details: at 0.1 µM
# T1 sequence (whole entry): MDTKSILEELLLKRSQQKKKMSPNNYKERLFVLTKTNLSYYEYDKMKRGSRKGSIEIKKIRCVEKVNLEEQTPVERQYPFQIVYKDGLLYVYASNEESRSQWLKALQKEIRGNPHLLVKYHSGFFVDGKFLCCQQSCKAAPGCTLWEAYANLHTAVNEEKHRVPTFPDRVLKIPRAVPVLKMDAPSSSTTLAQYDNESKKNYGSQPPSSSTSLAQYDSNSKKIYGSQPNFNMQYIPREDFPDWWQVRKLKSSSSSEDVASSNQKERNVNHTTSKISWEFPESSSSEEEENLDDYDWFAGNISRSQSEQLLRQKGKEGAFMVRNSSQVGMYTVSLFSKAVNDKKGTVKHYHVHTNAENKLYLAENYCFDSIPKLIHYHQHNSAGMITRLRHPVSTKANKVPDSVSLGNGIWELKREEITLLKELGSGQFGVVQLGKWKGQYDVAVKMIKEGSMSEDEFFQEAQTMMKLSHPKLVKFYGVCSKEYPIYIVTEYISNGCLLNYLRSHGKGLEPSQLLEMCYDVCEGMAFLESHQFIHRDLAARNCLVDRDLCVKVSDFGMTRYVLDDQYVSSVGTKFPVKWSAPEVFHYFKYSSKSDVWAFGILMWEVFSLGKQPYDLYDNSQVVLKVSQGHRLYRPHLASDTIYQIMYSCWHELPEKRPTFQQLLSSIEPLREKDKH
# [15] = target: T1, Cytoplasmic tyrosine-protein kinase BMX (Homo sapiens); details: at 1 µM
# [16] = target: Protein-tyrosine kinase 6 (Homo sapiens) (UniProt Q13882); details: at 0.1 µM
# [17] = target: Protein-tyrosine kinase 6 (Homo sapiens) (UniProt Q13882); details: at 1 µM
# [18] = target: Tyrosine-protein kinase BTK (Homo sapiens) (UniProt Q06187); details: at 0.1 µM
# [19] = target: Tyrosine-protein kinase BTK (Homo sapiens) (UniProt Q06187); details: at 1 µM
# [20] = target: Tyrosine-protein kinase CSK (Homo sapiens) (UniProt P41240); details: at 0.1 µM;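 also: value given is the averaged percent inhibition of CSK kinase activity, from the GSK PKIS kinase inhibitor set screening panel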
# Tyrosine-protein kinase CSK (Homo sapiens), sequence (P41240 2-450 limits assumed): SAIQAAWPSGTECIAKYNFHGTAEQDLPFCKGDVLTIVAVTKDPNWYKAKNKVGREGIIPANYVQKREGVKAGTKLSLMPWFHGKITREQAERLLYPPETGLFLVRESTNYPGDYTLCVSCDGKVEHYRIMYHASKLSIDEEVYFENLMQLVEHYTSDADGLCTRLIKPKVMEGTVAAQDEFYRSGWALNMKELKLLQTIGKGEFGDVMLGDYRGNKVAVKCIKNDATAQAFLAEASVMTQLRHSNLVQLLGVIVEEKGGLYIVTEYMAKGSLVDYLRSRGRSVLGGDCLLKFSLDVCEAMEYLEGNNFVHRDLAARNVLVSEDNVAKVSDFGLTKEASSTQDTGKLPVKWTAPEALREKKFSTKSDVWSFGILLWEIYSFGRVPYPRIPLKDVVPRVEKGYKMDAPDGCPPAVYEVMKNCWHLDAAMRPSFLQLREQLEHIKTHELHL
# Tyrosine-protein kinase receptor UFO (Homo sapiens), sequence (P30530 whole entry): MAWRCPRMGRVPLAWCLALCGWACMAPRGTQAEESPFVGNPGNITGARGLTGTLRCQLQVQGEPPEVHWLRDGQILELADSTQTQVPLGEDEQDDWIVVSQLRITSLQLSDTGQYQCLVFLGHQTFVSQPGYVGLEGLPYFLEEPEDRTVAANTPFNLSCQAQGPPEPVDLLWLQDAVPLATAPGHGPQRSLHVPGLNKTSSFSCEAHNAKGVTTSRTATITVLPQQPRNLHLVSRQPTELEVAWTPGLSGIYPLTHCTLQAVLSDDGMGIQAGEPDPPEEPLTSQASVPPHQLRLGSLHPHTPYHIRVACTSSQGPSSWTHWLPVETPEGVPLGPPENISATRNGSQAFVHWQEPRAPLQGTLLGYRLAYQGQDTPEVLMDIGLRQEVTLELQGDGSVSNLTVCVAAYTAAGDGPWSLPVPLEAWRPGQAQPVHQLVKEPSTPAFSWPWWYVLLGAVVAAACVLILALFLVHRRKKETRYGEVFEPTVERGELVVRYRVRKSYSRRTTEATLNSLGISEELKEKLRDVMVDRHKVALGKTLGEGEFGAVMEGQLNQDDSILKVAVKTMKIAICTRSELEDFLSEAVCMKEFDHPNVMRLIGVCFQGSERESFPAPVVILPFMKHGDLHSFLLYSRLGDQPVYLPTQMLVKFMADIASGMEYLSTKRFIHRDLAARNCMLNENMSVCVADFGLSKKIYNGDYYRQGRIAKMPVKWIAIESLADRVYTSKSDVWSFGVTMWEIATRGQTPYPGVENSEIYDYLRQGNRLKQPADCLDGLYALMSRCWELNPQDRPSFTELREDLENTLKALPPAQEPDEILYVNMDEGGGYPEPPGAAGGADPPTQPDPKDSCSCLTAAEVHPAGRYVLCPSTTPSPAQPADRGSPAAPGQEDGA
# Tyrosine-protein kinase ABL2 (Homo sapiens), sequence (P42684 whole entry): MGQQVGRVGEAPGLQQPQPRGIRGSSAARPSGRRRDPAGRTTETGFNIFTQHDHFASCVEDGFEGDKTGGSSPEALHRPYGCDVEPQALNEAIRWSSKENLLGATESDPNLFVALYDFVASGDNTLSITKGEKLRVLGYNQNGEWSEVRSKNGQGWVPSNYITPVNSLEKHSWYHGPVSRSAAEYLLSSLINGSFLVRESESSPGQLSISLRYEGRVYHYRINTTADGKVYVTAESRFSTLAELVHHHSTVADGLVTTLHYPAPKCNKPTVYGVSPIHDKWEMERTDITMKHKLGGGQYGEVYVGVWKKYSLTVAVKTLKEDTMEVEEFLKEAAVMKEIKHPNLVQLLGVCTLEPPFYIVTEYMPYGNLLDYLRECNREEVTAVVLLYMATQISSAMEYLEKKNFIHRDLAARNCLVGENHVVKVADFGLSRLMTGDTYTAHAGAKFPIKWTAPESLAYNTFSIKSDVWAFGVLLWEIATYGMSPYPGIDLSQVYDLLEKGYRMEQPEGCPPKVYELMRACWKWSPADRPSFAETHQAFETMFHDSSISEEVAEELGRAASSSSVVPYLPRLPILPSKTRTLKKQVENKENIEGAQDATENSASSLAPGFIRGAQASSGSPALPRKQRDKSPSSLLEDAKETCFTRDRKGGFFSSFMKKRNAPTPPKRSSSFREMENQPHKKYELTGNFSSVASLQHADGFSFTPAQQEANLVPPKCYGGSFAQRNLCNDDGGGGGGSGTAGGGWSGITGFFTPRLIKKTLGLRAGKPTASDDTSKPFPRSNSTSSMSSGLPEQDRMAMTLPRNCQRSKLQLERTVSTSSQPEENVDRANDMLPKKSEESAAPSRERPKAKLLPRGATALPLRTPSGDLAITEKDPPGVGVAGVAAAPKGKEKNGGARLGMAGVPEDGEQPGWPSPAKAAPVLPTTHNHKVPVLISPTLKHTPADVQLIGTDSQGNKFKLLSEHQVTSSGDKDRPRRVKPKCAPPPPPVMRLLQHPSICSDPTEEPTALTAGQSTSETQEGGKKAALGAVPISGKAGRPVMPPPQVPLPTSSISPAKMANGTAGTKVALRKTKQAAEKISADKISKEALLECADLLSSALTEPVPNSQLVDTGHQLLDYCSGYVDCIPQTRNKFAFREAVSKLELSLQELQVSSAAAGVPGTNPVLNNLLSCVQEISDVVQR
# Tyrosine-protein kinase Blk (Homo sapiens), sequence (P51451 2-505 limits assumed): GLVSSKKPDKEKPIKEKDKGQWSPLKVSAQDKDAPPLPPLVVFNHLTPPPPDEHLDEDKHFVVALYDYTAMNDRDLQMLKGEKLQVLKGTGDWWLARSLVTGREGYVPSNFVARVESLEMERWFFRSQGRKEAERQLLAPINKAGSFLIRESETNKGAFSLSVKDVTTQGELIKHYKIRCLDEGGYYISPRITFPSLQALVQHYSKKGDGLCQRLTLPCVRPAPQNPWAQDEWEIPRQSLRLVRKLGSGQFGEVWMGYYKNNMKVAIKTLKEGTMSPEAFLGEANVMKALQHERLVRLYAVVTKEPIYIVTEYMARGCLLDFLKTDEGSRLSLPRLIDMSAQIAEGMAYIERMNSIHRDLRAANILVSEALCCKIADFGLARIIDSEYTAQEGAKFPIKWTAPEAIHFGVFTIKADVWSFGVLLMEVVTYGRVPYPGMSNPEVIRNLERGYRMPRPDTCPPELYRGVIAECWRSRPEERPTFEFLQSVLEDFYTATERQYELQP
# ALK tyrosine kinase receptor (Homo sapiens), sequence (Q9UM73 19-1620 limits assumed): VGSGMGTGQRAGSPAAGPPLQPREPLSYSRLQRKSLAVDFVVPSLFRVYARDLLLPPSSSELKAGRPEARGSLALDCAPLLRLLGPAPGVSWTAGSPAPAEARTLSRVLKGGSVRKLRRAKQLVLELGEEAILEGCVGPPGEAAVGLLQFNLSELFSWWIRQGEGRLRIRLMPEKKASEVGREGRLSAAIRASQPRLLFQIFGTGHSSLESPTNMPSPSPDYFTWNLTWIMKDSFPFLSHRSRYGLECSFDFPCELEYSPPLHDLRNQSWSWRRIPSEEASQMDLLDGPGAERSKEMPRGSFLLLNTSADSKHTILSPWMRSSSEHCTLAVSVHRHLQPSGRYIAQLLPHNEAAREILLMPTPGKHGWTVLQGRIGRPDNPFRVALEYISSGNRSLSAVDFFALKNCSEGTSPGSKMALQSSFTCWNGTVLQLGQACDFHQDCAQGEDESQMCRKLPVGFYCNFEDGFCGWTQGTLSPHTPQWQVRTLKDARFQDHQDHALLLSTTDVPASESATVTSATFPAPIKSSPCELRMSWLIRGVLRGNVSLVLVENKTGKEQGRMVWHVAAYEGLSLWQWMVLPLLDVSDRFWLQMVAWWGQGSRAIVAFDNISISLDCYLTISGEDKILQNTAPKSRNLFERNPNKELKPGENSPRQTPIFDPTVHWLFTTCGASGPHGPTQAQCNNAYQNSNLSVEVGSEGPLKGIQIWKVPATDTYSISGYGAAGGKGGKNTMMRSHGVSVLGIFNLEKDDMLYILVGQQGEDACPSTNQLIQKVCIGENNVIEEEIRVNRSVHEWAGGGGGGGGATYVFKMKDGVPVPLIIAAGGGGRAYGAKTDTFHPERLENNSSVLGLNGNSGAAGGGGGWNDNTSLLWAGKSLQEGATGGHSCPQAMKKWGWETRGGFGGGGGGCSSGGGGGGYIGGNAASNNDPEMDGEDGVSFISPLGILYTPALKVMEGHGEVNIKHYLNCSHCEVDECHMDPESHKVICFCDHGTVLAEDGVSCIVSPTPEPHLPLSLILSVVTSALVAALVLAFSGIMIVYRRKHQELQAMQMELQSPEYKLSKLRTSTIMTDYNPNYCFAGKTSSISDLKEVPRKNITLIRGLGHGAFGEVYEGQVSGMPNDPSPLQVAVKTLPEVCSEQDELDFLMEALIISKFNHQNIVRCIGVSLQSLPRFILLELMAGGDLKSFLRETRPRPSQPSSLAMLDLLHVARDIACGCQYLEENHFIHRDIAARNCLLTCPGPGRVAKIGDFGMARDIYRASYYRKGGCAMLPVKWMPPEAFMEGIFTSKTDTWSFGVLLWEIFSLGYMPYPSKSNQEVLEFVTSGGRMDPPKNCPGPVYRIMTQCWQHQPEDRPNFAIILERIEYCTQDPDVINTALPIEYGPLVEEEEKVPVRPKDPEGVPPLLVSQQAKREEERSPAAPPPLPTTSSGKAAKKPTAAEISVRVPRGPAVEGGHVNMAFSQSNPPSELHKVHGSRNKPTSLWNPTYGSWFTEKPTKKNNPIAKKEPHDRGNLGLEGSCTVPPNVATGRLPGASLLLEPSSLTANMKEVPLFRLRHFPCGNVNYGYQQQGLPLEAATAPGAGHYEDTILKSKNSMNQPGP
# Protein-tyrosine kinase 6 (Homo sapiens), sequence (Q13882 whole entry, looked up): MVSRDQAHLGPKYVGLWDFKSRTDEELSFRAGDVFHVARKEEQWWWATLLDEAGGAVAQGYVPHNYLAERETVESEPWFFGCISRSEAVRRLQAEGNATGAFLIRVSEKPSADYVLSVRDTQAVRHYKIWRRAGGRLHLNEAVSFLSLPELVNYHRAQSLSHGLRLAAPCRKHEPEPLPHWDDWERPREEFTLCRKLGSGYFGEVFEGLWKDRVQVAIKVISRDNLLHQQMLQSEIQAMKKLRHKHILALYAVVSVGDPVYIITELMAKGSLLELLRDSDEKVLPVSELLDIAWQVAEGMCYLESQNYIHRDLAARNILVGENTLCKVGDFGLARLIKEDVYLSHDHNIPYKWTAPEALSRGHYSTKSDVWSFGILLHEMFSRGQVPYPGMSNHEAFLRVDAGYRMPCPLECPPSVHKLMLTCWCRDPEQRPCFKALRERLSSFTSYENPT
smiles,measurement,setting,value
Cc1cc(O)cc(C)c1/C=C/c1cncc(-c2nn[nH]n2)c1,inhibition,[1],8.36%
same,inhibition,[2],31.5%
same,inhibition,[3],86.1%
same,inhibition,[4],12.4%
same,inhibition,[5],71.1%
same,inhibition,[6],-0.37%
same,inhibition,[7],4.03%
same,inhibition,[8],19.9%
same,inhibition,[9],68.6%
same,inhibition,[10],-8.81%
same,inhibition,[11],-3.63%
same,inhibition,[12],0.83%
same,inhibition,[13],48.1%
same,inhibition,[14],11.2%
same,inhibition,[15],66.3%
same,inhibition,[16],29.6%
same,inhibition,[17],86.3%
same,inhibition,[18],-0.39%
same,inhibition,[19],7.14%
same,inhibition,[20],8.08%
CCCN1CCC(Oc2cc(Nc3nc(Nc4cccc(F)c4C(N)=O)c4cc[nH]c4n3)c(OC)cc2Cl)CC1,inhibition,[1],1.37%
same,inhibition,[2],1.12%
same,inhibition,[3],3.82%
same,inhibition,[4],4.76%
same,inhibition,[5],10.1%
same,inhibition,[6],55.7%
same,inhibition,[7],78.2%
same,inhibition,[8],4.89%
same,inhibition,[9],12.3%
same,inhibition,[10],5.22%
same,inhibition,[11],6.29%
same,inhibition,[12],0.32%
same,inhibition,[13],4.43%
same,inhibition,[14],-3.07%
same,inhibition,[15],0.44%
same,inhibition,[16],2.81%
same,inhibition,[17],14.8%
same,inhibition,[18],0.06%
same,inhibition,[19],0.8%
same,inhibition,[20],-0.02%
CS(=O)(=O)CCN(CC#N)Cc1ccc(-c2ccc3ncnc(Nc4ccc(OCc5cccc(F)c5)c(Cl)c4)c3c2)o1,inhibition,[1],-0.34%
same,inhibition,[2],2.36%
same,inhibition,[3],1.9%
same,inhibition,[4],-2.3%
same,inhibition,[5],-2.95%
same,inhibition,[6],-2.83%
same,inhibition,[7],-0.48%
same,inhibition,[8],-2.62%
same,inhibition,[9],-1.72%
same,inhibition,[10],-6.1%
same,inhibition,[11],-5.07%
same,inhibition,[12],-2.59%
same,inhibition,[13],-2.7%
same,inhibition,[14],1.65%
same,inhibition,[15],3.9%
same,inhibition,[16],2.35%
same,inhibition,[17],4.81%
same,inhibition,[18],-4.96%
same,inhibition,[19],-5.01%
same,inhibition,[20],3.24%
COc1ccc(-c2coc3ncnc(N)c23)cc1,inhibition,[1],2.72%
same,inhibition,[2],4.98%
same,inhibition,[3],10.8%
same,inhibition,[4],3.7%
same,inhibition,[5],12%
same,inhibition,[6],4.4%
same,inhibition,[7],3.97%
same,inhibition,[8],3.42%
same,inhibition,[9],8.31%
same,inhibition,[10],-5.99%
same,inhibition,[11],-2.11%
same,inhibition,[12],1.6%
same,inhibition,[13],5.06%
same,inhibition,[14],7.73%
same,inhibition,[15],6.07%
same,inhibition,[16],3.81%
same,inhibition,[17],11.8%
same,inhibition,[18],0.04%
same,inhibition,[19],2.7%
same,inhibition,[20],2.45%
